Experimental data from the OligoGym collection.

Target: NXF3
Experiment: pooled miR-30 sensor sort-seq; sequence = guide strand
Conditions: shRNA
Also: reference of the scale not given here.

| Sequence | sensor-assay potency score (higher = more potent) |
| --- | --- |
| TTTTCTGACTTCAGCTCCCTGT | -0.506 |
| TTATCTGCTCCACCTTTTCTGA | -1.35 |
| TGCTCTTCTTTGAACAACTTGA | -0.684 |
| TGCATCTCCATCTTGCTGCTGA | -0.136 |
| TAATTTGGGGAACAATTCCAGG | -1.33 |
| AATCTTGCCACTGACATTCTTC | -0.451 |
| TTCTTCAACATCTCAGATCCAA | 0.0512 |
| TTGAACAACTTGATCAGTGTGA | 0.976 |
| TTACAGGTTGGTAACCTCTTGT | 0.125 |
| TTGACAAAGATTGATATCTTTT | -1.25 |
| TTCATAGTGAAACTCAACTGGG | -0.55 |
| TTGCTCTTCTTTGAACAACTTG | -0.818 |

Target: NXF5
Experiment: as above
Conditions: shRNA

| Sequence | sensor-assay potency score (higher = more potent) |
| --- | --- |
| TTTCTTTCAGTGATCTTCAGGG | 0.16 |
| TACATAGGCAGACTGGTCCGAG | -0.391 |
| TTCGTGGACATTTTGTGTGCTT | -0.318 |
| TTTTGTGTGCTTTAGCAGCTTC | 0.239 |
| TTGAAGTACTTGCACAAGTTGC | -0.882 |
| TCTTTCAGTGATCTTCAGGGTG | -0.168 |
